Test results reported in PubChem BioAssay AID1508615 (Milbrandt Lab, Department of Genetics, Washington …, 2020).
In all, about 1,600 compounds went through this assay and about 20 (1%) were called active. What follows is part of a selection rich in actives, with near analogues and random picks from the rest. Values without a mark were called inactive.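 Rule for the calls: active = ratio of uncleaved NAD to its breakdown product ADP-ribose above 4, meaning the enzyme was inhibited; inactive = the rest.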

Each compound was assayed against NAD(+) hydrolase SARM1 (Homo sapiens) (UniProt Q6SZW1) (assay: inhibition of SAM-TIR NAD hydrolysis to ADPR – cell lysate, HPLC readout, primary screen (AID 1508615;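 note: substrate NAD at 5 µM with 60 min at 37 °C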)). Details: HEK293T SAM-TIR lysate, NAD/ADPR ratio by HPLC; at 5 µM; hits give high values.
NAD(+) hydrolase SARM1 (Homo sapiens), sequence (Q6SZW1 whole entry, looked up): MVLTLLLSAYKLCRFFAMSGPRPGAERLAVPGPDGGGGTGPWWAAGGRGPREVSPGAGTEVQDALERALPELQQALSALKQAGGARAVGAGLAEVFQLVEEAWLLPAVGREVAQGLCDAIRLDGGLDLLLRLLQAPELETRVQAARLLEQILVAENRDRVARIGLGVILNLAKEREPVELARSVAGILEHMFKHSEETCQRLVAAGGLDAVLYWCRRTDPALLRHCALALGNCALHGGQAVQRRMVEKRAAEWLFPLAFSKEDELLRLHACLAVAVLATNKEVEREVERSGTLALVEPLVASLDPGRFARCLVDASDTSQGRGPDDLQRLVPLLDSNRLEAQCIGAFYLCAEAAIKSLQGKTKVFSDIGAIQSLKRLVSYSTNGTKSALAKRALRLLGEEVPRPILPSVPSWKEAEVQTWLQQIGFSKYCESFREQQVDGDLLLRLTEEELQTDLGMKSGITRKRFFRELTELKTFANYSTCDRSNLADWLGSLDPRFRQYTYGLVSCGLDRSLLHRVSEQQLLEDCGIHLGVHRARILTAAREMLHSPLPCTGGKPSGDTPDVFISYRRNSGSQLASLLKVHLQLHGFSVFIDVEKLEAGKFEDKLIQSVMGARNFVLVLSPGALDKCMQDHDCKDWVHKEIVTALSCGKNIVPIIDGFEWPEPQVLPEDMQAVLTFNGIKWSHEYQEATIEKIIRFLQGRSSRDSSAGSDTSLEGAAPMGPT
`O=S(=O)(O)c1ccc2c(c1)C(C(Cl)(Cl)Cl)OC(C(Cl)(Cl)Cl)O2` (configuration not stated) gave an NAD/ADPR ratio of 3.
`COc1ccc(N=Cc2c(O)ccc3c2oc2cc(Cl)c(O)c(Cl)c23)cc1` showed an NAD/ADPR ratio of 3.
`CC(C)(C)NC1=NCCNC(c2ccccc2)=C1` gave an NAD/ADPR ratio of 3.
For `Cn1c(=O)c2c(nc(N3CCOCC3)n2C)n(C)c1=O`, the NAD/ADPR ratio was 3.
Compound `NC(=O)c1ccccc1NC(=O)c1ccccc1Cl` has an NAD/ADPR ratio of 3.
With `CCOC(=O)Cc1cc(=O)[nH]n(-c2ccccc2)c1=O` the NAD/ADPR ratio was 3.
`O=C(/C=C/c1cccnc1)c1ccccc1O` gave an NAD/ADPR ratio of 3.
For `O=C(NC1CCCCC1)c1cc2ccccc2cc1O`, the NAD/ADPR ratio was 3.
`Cc1nnc(Cc2ccccc2)c2n[nH]c(C)c12` showed an NAD/ADPR ratio of 3.
`O=C(Oc1ccccc1)c1cccc2cccc(C(=O)Oc3ccccc3)c12` gave an NAD/ADPR ratio of 3.
With `Cc1nc(N)[nH]c(=O)c1CCCNc1ccc(CCC2(CCl)OCCO2)cc1` the NAD/ADPR ratio was 3.
With `C=CCOc1ccnc(-c2ccccc2)n1` the NAD/ADPR ratio was 3.
For `CN(C)c1nc(=Nc2cccc(Cl)c2)ss1`, the NAD/ADPR ratio was 11.3 (active).
`CCOC(=O)c1ccc2c(c1)NCc1cccc(OC)c1O2` showed an NAD/ADPR ratio of 3.
`S=c1c2[nH]cnc2ncn1CCSc1ncnc2nc[nH]c12` gave an NAD/ADPR ratio of 3.
`O=c1cc(CO)[nH]nc1CO` gave an NAD/ADPR ratio of 3.
`CS/C(=C\c1ccc(C(=O)c2ccc(C)cc2)n1C)S(C)=O` (configuration not stated) was tested, and the NAD/ADPR ratio was 3.
`CNc1ncn(-c2c(C)cccc2C)c(=O)n1` showed an NAD/ADPR ratio of 3.
With `Oc1ccc2ccc3[nH]cnc3c2c1` the NAD/ADPR ratio was 3.
`Cc1c(C(C)(C(=O)O)c2c(C)n(C)c3ccccc23)c2ccccc2n1C` was tested, and the NAD/ADPR ratio was 3.
Compound `CCOP(=O)(OCC)/C(C#N)=C/c1ccc(-c2ccc(F)cc2F)o1` has an NAD/ADPR ratio of 3.
Work on `O=C(O)CCC(=O)OCCN(Cc1ccc(Oc2ccc([N+](=O)[O-])cc2)cc1)C(=O)C(Cl)Cl` yielded an NAD/ADPR ratio of 3.
`CCCc1cc(=O)oc2c3c(c4c(c12)OC(C)(C)C=C4)OC(C)C(C)C3O` (configuration not stated) was tested, and the NAD/ADPR ratio was 3.
Compound `Cc1cccc(Nc2sc(C(=O)c3cc4cc(Cl)ccc4o3)c(N)c2C#N)c1` has an NAD/ADPR ratio of 3.
Work on `CSC1=NC=C(C#N)C2=NC(c3ccc(Cl)cc3)NN12` (configuration not stated) yielded an NAD/ADPR ratio of 3.
`NC(=S)Nc1cccc(Cl)c1` showed an NAD/ADPR ratio of 3.
`CCCCCC(=O)N1CCCC1` showed an NAD/ADPR ratio of 3.
`Cc1ccc(N=Nc2ccc(C)cc2NC(=O)Nc2ccccc2F)cc1` was tested, and the NAD/ADPR ratio was 3.
`CSc1nc(Cl)cc(=O)[nH]1` showed an NAD/ADPR ratio of 3.
`O=C(O)C(c1ccccc1)C1(O)CCCCC1` (configuration not stated) gave an NAD/ADPR ratio of 3.
In the case of `CCOC(=O)c1ccc(NC(=O)Oc2cc(C)c(Cl)cc2C(C)C)cc1`, the NAD/ADPR ratio is reported as 3.
With `CC(=O)[C@@]1(O)C(C)CC2C3C=C(C)C4=Cc5c(cnn5-c5ccccc5)C[C@]4(C)C3C(O)C[C@@]21C` (some centres not stated) the NAD/ADPR ratio was 3.
`Cn1c(=O)c2[nH]c(CCCc3ccc([N+](=O)[O-])cc3)nc2n(C)c1=O` was tested, and the NAD/ADPR ratio was 3.
For `CC1=C(C#N)C(C)(C)C(C#N)=C(C)N1`, the NAD/ADPR ratio was 3.
For `Cc1cc2nc3ccc(=[N+](C)C)cc-3sc2cc1N`, the NAD/ADPR ratio was 3.
With `COc1cc(-c2ccc(NC(=O)NC3CC3)c(OC)c2)ccc1NC(=O)NC1CC1` the NAD/ADPR ratio was 3.
In the case of `Clc1nc(NCCc2ccccc2)c2cn[nH]c2n1`, the NAD/ADPR ratio is reported as 2.8.
With `O=c1[nH]cnc(CN2CCCCC2)c1O` the NAD/ADPR ratio was 3.
In the case of `NC(N)=Nc1nc2ccc([N+](=O)[O-])cc2[nH]1`, the NAD/ADPR ratio is reported as 3.
`CCOc1ccc(NC(=O)c2cc3ccccc3cc2O)cc1` gave an NAD/ADPR ratio of 3.
`CCC(C)Nc1nc2c(c(=O)n(C)c(=O)n2C)n1C` (configuration not stated) showed an NAD/ADPR ratio of 3.
With `Clc1ccc(SCNc2ccccc2Cl)cc1` the NAD/ADPR ratio was 3.
`Cc1cnc2cc(Cl)ccc2c1SCC(=O)O` was tested, and the NAD/ADPR ratio was 3.
`CCOC(=O)/C(C#N)=C/c1c[nH]c2ccccc12` was tested, and the NAD/ADPR ratio was 3.
Work on `c1ccc2c(c1)Oc1cccc3cccc-2c13` yielded an NAD/ADPR ratio of 3.
`C=CCN1CCN(c2ccncc2S(=O)(=O)N2CCN(C)CC2)CC1` showed an NAD/ADPR ratio of 3.
`Oc1ccccc1-c1nc2c3ccccc3c3ccccc3c2[nH]1` showed an NAD/ADPR ratio of 3.
`Cn1ncc2c(Nc3ccccc3Cl)nc(Cl)nc21` gave an NAD/ADPR ratio of 3.
`Nc1ccc(C(=O)Nc2ccc(Nc3ccncc3)cc2)cc1` was tested, and the NAD/ADPR ratio was 3.
Compound `O=C(c1cccnc1)C1Cc2ccccc2C1=O` (configuration not stated) has an NAD/ADPR ratio of 3.
`Cc1nn(-c2ccccc2)c2c1C(c1ccc([N+](=O)[O-])cc1)C(C#N)=C(N)O2` (configuration not stated) showed an NAD/ADPR ratio of 3.
`Cc1ccc2c(c1)c1ccc3c(c1n2C)C(=O)C=CC3=O` was tested, and the NAD/ADPR ratio was 5.6 (active).
With `CN(NC(=O)C(=O)NCc1ccco1)C(=O)NC1CCCCC1` the NAD/ADPR ratio was 3.
Work on `Cc1ccc(-c2nc(-c3nccc4ccccc34)oc2-c2ccccc2)cc1` yielded an NAD/ADPR ratio of 3.
`Cc1ccc(-c2cssc2=S)cc1` gave an NAD/ADPR ratio of 3.
Compound `CC(=O)Nc1cc(NC(C)=O)ncn1` has an NAD/ADPR ratio of 3.
`CC1(C)CC2(C)OC2C2(C1)N=NC(=Nc1ccccc1)O2` (configuration not stated) gave an NAD/ADPR ratio of 3.
For `Cc1cccc2c1c1ccc3c(c1n2C)C(=O)C=CC3=O`, the NAD/ADPR ratio was 8.3 (active).
With `CC12CCC(C(=Nc3ccc(N=C4C(=O)C5(C)CCC4C5(C)C)cc3)C1=O)C2(C)C` the NAD/ADPR ratio was 3.
Work on `O=[N+]([O-])c1ccc(/C=C/c2ccncc2)cc1` yielded an NAD/ADPR ratio of 3.
In the case of `Nc1ccnn1-c1ccccc1`, the NAD/ADPR ratio is reported as 3.
Work on `Cc1nc(-c2ccccc2)c(Cc2ccccc2O)c(=O)[nH]1` yielded an NAD/ADPR ratio of 3.
Work on `c1ccc(-c2cn3ccccc3n2)cc1` yielded an NAD/ADPR ratio of 3.
For `NC(=O)Nc1n[nH]c(-c2ccccc2)n1`, the NAD/ADPR ratio was 3.
`O=C1OCC/C1=C\OCCCO/C=C1\CCOC1=O` was tested, and the NAD/ADPR ratio was 3.
`S=C(Sc1ccc(Cl)cc1)Sc1ccc(Cl)cc1` was tested, and the NAD/ADPR ratio was 3.
`O=C(Nc1ccc(C(=O)O)c(O)c1)c1ccccc1` was tested, and the NAD/ADPR ratio was 3.
Work on `c1cncc(-c2nc3ccccc3s2)c1` yielded an NAD/ADPR ratio of 3.
Work on `CC1(C)SC(C)(C)N(C=O)C1C(=O)O` (configuration not stated) yielded an NAD/ADPR ratio of 3.
With `CCOC(=O)Cc1c[nH]c(=S)[nH]c1=O` the NAD/ADPR ratio was 3.
With `O=C1CCC(NC(=O)c2ccccc2)C(=O)N1` (configuration not stated) the NAD/ADPR ratio was 3.
For `Cn1c(=O)c2[nH]c(COc3ccc(C(C)(C)C)cc3)nc2n(C)c1=O`, the NAD/ADPR ratio was 3.
For `CC(C)(NC(=O)c1cc(Cl)c2ccccc2c1O)C(=O)O`, the NAD/ADPR ratio was 3.
Compound `Cc1ccc(C(C)C)cc1NC(=O)Nc1ccc([N+](=O)[O-])cc1` has an NAD/ADPR ratio of 3.
In the case of `O=c1nccc(SCc2ccc(Cl)cc2Cl)[nH]1`, the NAD/ADPR ratio is reported as 3.
With `C(=C\c1ccccn1)/c1ccccn1` the NAD/ADPR ratio was 3.
With `N#CN=C(N)c1ccccc1` the NAD/ADPR ratio was 3.
`c1ccc2c(c1)cnc1ccccc12` gave an NAD/ADPR ratio of 3.
For `C#CCOCC1CN(c2ccccc2)C(=O)O1` (configuration not stated), the NAD/ADPR ratio was 3.
`COc1cccc(/C=C2\CCc3ccccc3C2=O)c1` showed an NAD/ADPR ratio of 3.
Work on `OC(c1cc(-c2ccc(Cl)cc2)nc2ccccc12)C1CCCCN1` (configuration not stated) yielded an NAD/ADPR ratio of 3.
In the case of `CN(C)c1nc(=NCc2ccco2)ss1`, the NAD/ADPR ratio is reported as 9.7 (active).
`CCCCN1CCNC1=S` gave an NAD/ADPR ratio of 3.
With `O=[N+]([O-])c1ccc(Sc2ncccn2)c([N+](=O)[O-])c1` the NAD/ADPR ratio was 3.
With `OC(C#Cc1ccccc1)(c1ccccc1)c1ccccc1` the NAD/ADPR ratio was 3.
Compound `Clc1nc2nc3n(c2nc1Cl)CCC3` has an NAD/ADPR ratio of 3.
`CC1(C)CC[C@]2(C(=O)n3ccnc3)CC[C@]3(C)[C@H](C(=O)C=C4[C@@]5(C)C=C(C#N)C(=O)C(C)(C)[C@@H]5CC[C@]43C)[C@@H]2C1` was tested, and the NAD/ADPR ratio was 6.5 (active).
`Cc1[nH]c(=S)[nH]c(=O)c1CCC1OCCO1` showed an NAD/ADPR ratio of 3.
`Cc1oc2c(c(C)nn2-c2ccccc2)c(=O)c1Cl` gave an NAD/ADPR ratio of 3.
For `Oc1cc(CNC2CCCCC2)c(O)cc1CNC1CCCCC1`, the NAD/ADPR ratio was 10.8 (active).
For `O=[N+]([O-])c1ccc(Sc2cccc[n+]2[O-])c2nonc12`, the NAD/ADPR ratio was 12.6 (active).
For `Nc1nc(Cl)cc(Nc2ccccc2Cl)n1`, the NAD/ADPR ratio was 3.
Compound `Clc1ccc(-c2n[nH]c3c2Cc2ccccc2-3)cc1Cl` has an NAD/ADPR ratio of 3.
`Cc1ccc(S(=O)(=O)N(C)C)cc1[N+](=O)[O-]` showed an NAD/ADPR ratio of 3.
For `CCOc1nc(OCC)c2cnn(C)c2n1`, the NAD/ADPR ratio was 3.
`NCc1c(O)ccc2ccccc12` was tested, and the NAD/ADPR ratio was 3.
With `CCOc1ccc(NC(=O)C2CCCN(C)C2)cc1` (configuration not stated) the NAD/ADPR ratio was 11.2 (active).
In the case of `Cc1cc2nc(-c3ccccn3)c(-c3ccccn3)nc2cc1C`, the NAD/ADPR ratio is reported as 3.
For `Cc1ccc(S(=O)c2ccc([N+](=O)[O-])c3nonc23)cc1` (configuration not stated), the NAD/ADPR ratio was 13.2 (active).
Work on `CN1CN(C)C(c2ccncc2)=C1c1ccncc1` yielded an NAD/ADPR ratio of 3.
In the case of `Cc1nc(Nc2ccc(F)cc2)nc(Nc2ccc(F)cc2)c1[N+](=O)[O-]`, the NAD/ADPR ratio is reported as 3.
Work on `c1ccn(CCc2ccncc2)c1` yielded an NAD/ADPR ratio of 3.
